The source made the active and inactive calls. A call without a number means that no potency is given here. Calls follow the shape of the dose curve; as a rule, active = well fitted inhibition curve with a large enough effect; inconclusive = small, poorly fitted or top-dose-only effect; inactive = flat fitted curve, though single readings scatter.
biological target: Flap endonuclease 1 (Homo sapiens) (UniProt P39748); test: qHTS Validation Assay for the Inhibitors of Human Flap endonuclease 1 (FEN1) (AID 488816); settings: FEN1 nuclease activity, fluorogenic DNA substrate; series mostly up to 57.1 µM
Sequence (P39748 whole entry, looked up, the tested form may be a part): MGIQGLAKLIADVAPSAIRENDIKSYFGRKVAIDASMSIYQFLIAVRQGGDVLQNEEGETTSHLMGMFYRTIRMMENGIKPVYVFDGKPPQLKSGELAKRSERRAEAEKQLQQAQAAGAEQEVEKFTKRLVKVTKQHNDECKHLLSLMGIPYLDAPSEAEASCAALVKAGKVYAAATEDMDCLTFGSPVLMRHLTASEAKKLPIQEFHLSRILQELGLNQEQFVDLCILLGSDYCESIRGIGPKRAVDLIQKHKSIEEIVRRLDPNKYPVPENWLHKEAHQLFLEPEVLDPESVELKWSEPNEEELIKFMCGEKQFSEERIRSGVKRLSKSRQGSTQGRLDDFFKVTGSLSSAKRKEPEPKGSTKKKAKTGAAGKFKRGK
Source text: The major human flap endonuclease FEN1 is an efficient structure-specific enzyme that recognizes and cleaves a 5'-unannealed DNA flap. It belongs to the RAD2 family nucleases, which are involved in DNA metabolism and are highly conserved in prokaryotes and eukaryotes. FEN1 is a key enzyme in DNA replication, repair and maintenance of genomic stability. 5'-flap removal by FEN1 is critical for Okazaki fragment processing during lagging strand DNA synthesis, long-patch base excision repair (LP BER), and regulating or facilitating recombination events. […] Deletion of the yeast FEN1 gene, i.e. rad27, results in an increased frequency of short DNA (3-32 bp) repeats, micro- and mini-satellite formation, trinucleotide repeat expansion, spontaneous recombination events, and a severe growth defect in association with cell cycle arrest in late S/G2 phase. […] Cells from fen1-/- blastocysts show increased apoptotic cell death after ionizing radiation treatment, and chicken cells lacking the fen1 gene are hypersensitive to DNA alkylating agents, e.g. methylmethane sulfonate (MMS) and N-methyl-N'-nitro-N-nitrosoguanidine (MNNG), as well as hydrogen peroxide.
FEN1 is found to be increased in many human cancers, including lung, brain cancer, gastric cancer, prostate cancer, pancreatic cancer and breast cancer. […] In particular, elevation of FEN1 in hormone refractory human prostate cancer cells correlates with resistant to various anticancer agents including ionizing radiation, doxorubicin, paclitaxel and vinblastine.
Three uL of reagents (buffer in column 3 and 4 as negative control and 10 nM FEN1 in columns 1, 2, and 5-48) were dispensed into 1,536-well black solid-bottomed plate. Compounds (23 nL) were transferred via Kalypsys pin tool equipped with 1536-pin array (10 nL slotted pins, V&P Scientific, San Diego, CA). The plates were then incubated for 15 min at room temperature, and 1 uL substrate (50 nM final concentration) were added to start the reaction read twice at 0 min read and 15 min on ViewLux reader. Throughout the screen, reagent bottle and all liquid lines were chilled and made light-tight to minimize reagent degradation. All screening operations were performed on a fully integrated robotic system (Kalypsys, San Diego, CA) containing one RX-130 and two RX-90 anthropomorphic robotic arms (Staubli, Duncan, SC). Library plates were screened starting from the lowest and proceeding to the highest concentration, and a "double-dipping" step of the highest concentration was required to access higher concentrations of compounds. Vehicle-only plates, with DMSO being pin-transferred to the entire column 5-48 compound area, were inserted uniformly at the beginning and the end of each library in order to monitor for and record any shifts in the background, which can be affected by reagent dispensers or loss in enzyme activity overtime. Screening data was corrected, normalized, and concentration-effect relationships were derived by using publicly-available curve fitting algorithms developed in-house (http://ncgc.nih.gov/pub/openhts). A four parameter Hill equation was fitted to the concentration-response data by minimizing the residual error between the modeled and observed responses.
Potency is read from the fitted curve at half-maximal effect.

**Q.** With CCCCCCCCCCCCCCCCCCNC(=O)OCC(COP(=O)([O-])OCC[n+]1ccsc1)OC (stereo not given) as the compound, how does the Potency read?
**A.** Its Potency is “inactive”.

**Q.** With N#C/C(=C\c1ccc(O)c(O)c1)C(=O)c1ccc(O)c(O)c1 as the compound, how does the Potency read?
**A.** The Potency was 752 nM (active).

**Q.** How did the Potency turn out when COc1cccc(OC)c1OCCNCC1COc2ccccc2O1 (stereo not given) was run?
**A.** Its Potency is “inactive”.

**Q.** With O=C(O)[C@@H]1C[C@@H](C(=O)O)N1 as the compound, how does the Potency read?
**A.** Its Potency is “inactive”.

**Q.** How did the Potency turn out when CCOC(=O)N1CCN(/[N+]([O-])=N/Oc2ccc([N+](=O)[O-])cc2[N+](=O)[O-])CC1 was run?
**A.** Its Potency is “inactive”.

**Q.** How did the Potency turn out when CN1C2CCC1CC(OC(=O)C(O)c1ccccc1)C2 (stereo not given) was run?
**A.** Its Potency is “inactive”.

**Q.** Which Potency does the source give for Cc1cc2c(cc1Cl)N(C(=O)Nc1ccc(Oc3cccnc3C)nc1)CC2 here?
**A.** Its Potency is “inactive”.

**Q.** With Oc1cc(O)cc(/C=C/c2ccc(O)c(O)c2)c1 as the compound, how does the Potency read?
**A.** Its Potency is 844 nM (active).

**Q.** With CCCCCCCCCCCCCCCCCC(=O)OC(CC(=O)O)C[N+](C)(C)C (stereo not given) as the compound, how does the Potency read?
**A.** Its Potency is “inactive”.

**Q.** For c1cnc2c(c1)ccc1cccnc12, which Potency is on record?
**A.** Its Potency is “inactive”.

**Q.** Which Potency does the source give for CCOC(=O)C1=C(C)NC(C)=C(C(=O)OCC)C1c1c(F)c(F)c(F)c(F)c1F here?
**A.** Its Potency is “inactive”.

**Q.** O=C1NC(=O)/C(=C/c2ccc3nccnc3c2)S1 was tested. Which Potency did it give?
**A.** Its Potency is “inactive”.

**Q.** For CCCCCCCCCCCCCCCC(=O)NCC(COP(=O)([O-])OCC[N+](C)(C)C)OCC (stereo not given), which Potency is on record?
**A.** The Potency was “inactive”.

**Q.** For CCCCN1CCC(n2c(=O)[nH]c3ccccc32)CC1, which Potency is on record?
**A.** Its Potency is “inactive”.

**Q.** Cc1cc(NC(=O)Nc2ccc3c(ccn3C)c2)sn1 was tested. Which Potency did it give?
**A.** Its Potency is “inactive”.

**Q.** For CN(C)C(N)=NCCC[C@H](N)C(=O)O, which Potency is on record?
**A.** Its Potency is “inactive”.

**Q.** Which Potency does the source give for N#C/C(=C\c1ccc(O)c(O)c1)C(=O)NCCCc1ccccc1 here?
**A.** Its Potency is “inactive”.

**Q.** O=Nc1ccc2oc(=O)ccc2c1 was tested. Which Potency did it give?
**A.** Its Potency is “inactive”.

**Q.** NC[C@H]1O[C@@H](n2cnc3c(N)ncnc32)[C@H](O)[C@@H]1O was tested. Which Potency did it give?
**A.** The Potency was “inactive”.

**Q.** NC(=O)C1=CN(C2OC(COP(=O)(O)OP(=O)(O)OC[C@H]3O[C@@H](n4cnc5c(N)ncnc54)[C@H](OP(=O)(O)O)[C@@H]3O)C(O)C2O)C=CC1 (stereo not given in full) was tested. Which Potency did it give?
**A.** Its Potency is “inactive”.

**Q.** C#C[C@]1(O)CC[C@H]2[C@@H]3CCC4=Cc5oncc5CC4(C)[C@H]3CCC21C (stereo not given in full) was tested. Which Potency did it give?
**A.** The Potency was “inactive”.

**Q.** With C#CCN1C(C)=C(C(=O)OC)C(c2cccc([N+](=O)[O-])c2)C(C(=O)OCC)=C1C (stereo not given) as the compound, how does the Potency read?
**A.** The Potency was “inactive”.

**Q.** Which Potency does the source give for O=c1[nH]c2cc(Cl)c(Cl)cc2[nH]c1=O here?
**A.** The Potency was “inactive”.

**Q.** How did the Potency turn out when CC(C)NC[C@@H](O)c1ccc(O)c(O)c1 was run?
**A.** The Potency was “inactive”.

**Q.** Which Potency does the source give for C[N+](C)(C)CCOP(=O)(O)OP(=O)([O-])OC[C@H]1O[C@@H](n2ccc(N)nc2=O)[C@H](O)[C@@H]1O here?
**A.** Its Potency is “inactive”.

**Q.** How did the Potency turn out when Oc1ccc(C2CNCc3sccc32)cc1O (stereo not given) was run?
**A.** Its Potency is “inactive”.

**Q.** Which Potency does the source give for Clc1ccc(N2CCN(Cc3cc4ccccn4n3)CC2)cc1 here?
**A.** Its Potency is “inactive”.

**Q.** Which Potency does the source give for O=C(O)/C=C/C(O)c1ccc(Cl)cc1 (stereo not given) here?
**A.** The Potency was “inactive”.

**Q.** Which Potency does the source give for COc1ccccc1N1CCN(CCN(C(=O)c2ccc(I)cc2)c2ccccn2)CC1 here?
**A.** Its Potency is “inactive”.

**Q.** How did the Potency turn out when NCCSSCCN was run?
**A.** Its Potency is “inactive”.

**Q.** How did the Potency turn out when O=C(c1ccc(OCCCc2cnc[nH]2)cc1)C1CC1 was run?
**A.** Its Potency is “inactive”.

**Q.** How did the Potency turn out when CCN(CC)c1ncnc2c1ncn2[C@@H]1O[C@H](COP(=O)(O)OP(=O)(O)C(Br)(Br)P(=O)(O)O)[C@@H](O)[C@H]1O was run?
**A.** Its Potency is “inactive”.

**Q.** N[C@@H](CC(=O)O)C(=O)O was tested. Which Potency did it give?
**A.** Its Potency is “inactive”.

**Q.** For CC(C)(C)c1ccc(S(=O)(=O)/C=C/C#N)cc1, which Potency is on record?
**A.** Its Potency is “inactive”.

**Q.** With CN1CCc2ccccc2Cc2[nH]c3ccccc3c2CC1 as the compound, how does the Potency read?
**A.** Its Potency is “inactive”.

**Q.** How did the Potency turn out when CN(C)c1ccc(/C=C2\C(=O)Nc3ccccc32)cc1 was run?
**A.** Its Potency is “inactive”.

**Q.** Ic1ccc(N2CCN(Cc3c[nH]c4ncccc34)CC2)cc1 was tested. Which Potency did it give?
**A.** The Potency was “inactive”.

**Q.** How did the Potency turn out when CNC(=O)[C@H]1O[C@@H](n2cnc3c(NCc4cccc(I)c4)ncnc32)[C@H](O)[C@@H]1O was run?
**A.** Its Potency is “inactive”.

**Q.** How did the Potency turn out when Oc1cc2c(cc1O)CN(C(=S)NCCc1ccc(Cl)cc1)CCC2 was run?
**A.** The Potency was “inactive”.

**Q.** How did the Potency turn out when Nc1ncnc2c1ncn2[C@@H]1O[C@H](COP(=O)(O)CP(=O)(O)OP(=O)(O)O)[C@@H](O)[C@H]1O was run?
**A.** Its Potency is “inactive”.

— PubChem BioAssay (NCATS)
